Article PMC7862700, “An all-to-all approach to the identification of sequence-specific readers for epigenetic DNA modifications on cytosine”

Columns and labels:
Test in all cases: DAPPL (digital affinity profiling via proximity ligation, sequencing); 10 mM Tris-HCl pH 7.5, 50 mM NaCl, 1 mM DTT, 4% glycerol, room temperature, 30 min; GST-TFs on glutathione beads, 16-mer random dsDNA library, 0.1% formaldehyde crosslink after washing; high values mean tight binding
FLI1 = target: T1, FLI1 (Homo sapiens, UniProt Q01543 1-452); settings: protein: recombinant; tags: N-terminal GST; dsDNA, one strand shown
T1 sequence: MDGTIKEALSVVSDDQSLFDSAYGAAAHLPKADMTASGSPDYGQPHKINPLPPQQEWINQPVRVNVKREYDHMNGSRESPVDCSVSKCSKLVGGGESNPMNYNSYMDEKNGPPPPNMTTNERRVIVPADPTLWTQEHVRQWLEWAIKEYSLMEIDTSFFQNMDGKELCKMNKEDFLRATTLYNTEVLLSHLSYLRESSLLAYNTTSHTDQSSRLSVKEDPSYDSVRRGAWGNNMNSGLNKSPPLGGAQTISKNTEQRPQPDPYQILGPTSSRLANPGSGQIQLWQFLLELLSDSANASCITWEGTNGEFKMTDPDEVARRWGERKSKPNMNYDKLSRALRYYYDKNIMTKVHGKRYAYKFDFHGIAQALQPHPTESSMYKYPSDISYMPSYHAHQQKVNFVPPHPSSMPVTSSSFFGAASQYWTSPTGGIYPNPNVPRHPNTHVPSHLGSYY
Summary of the method: (§1)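 Pools of DNA-barcoded human transcription factors, expressed in yeast as GST fusions on glutathione beads and combined with a tag-only sample, were incubated with 200 nmole of a 16-mer random double-stranded DNA library. Incubation took 30 min at room temperature in Tris/NaCl/DTT/glycerol buffer and was followed by washing, 0.1% formaldehyde crosslinking, proximity ligation (BsaI/T4 ligase, 1 h, 37 °C), PCR amplification and sequencing on an Illumina NextSeq500. Binding signal is the ratio of a hexamer's read frequency for a factor to its frequency for the tag-only sample.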

ELK1 = target: T2, ELK1 (Homo sapiens, UniProt P19419 1-428); settings: protein: recombinant; tags: N-terminal GST; dsDNA, one strand shown
T2 sequence: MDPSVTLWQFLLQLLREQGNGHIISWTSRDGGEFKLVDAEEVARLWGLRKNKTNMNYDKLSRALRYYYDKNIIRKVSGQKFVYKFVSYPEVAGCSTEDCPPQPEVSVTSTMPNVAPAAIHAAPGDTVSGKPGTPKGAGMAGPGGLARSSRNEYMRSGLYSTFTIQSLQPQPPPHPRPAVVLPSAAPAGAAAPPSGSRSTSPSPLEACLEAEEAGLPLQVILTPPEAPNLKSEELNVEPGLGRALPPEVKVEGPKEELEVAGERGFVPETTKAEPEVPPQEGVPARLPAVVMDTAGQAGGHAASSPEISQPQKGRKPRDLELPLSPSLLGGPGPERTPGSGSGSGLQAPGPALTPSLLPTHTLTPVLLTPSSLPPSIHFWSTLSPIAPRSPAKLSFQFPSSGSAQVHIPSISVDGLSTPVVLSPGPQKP
Summary of the method: as §1

GABPA = target: T3, GABPA (Homo sapiens, UniProt Q06546 1-454); settings: protein: recombinant; tags: N-terminal GST; dsDNA, one strand shown
T3 sequence: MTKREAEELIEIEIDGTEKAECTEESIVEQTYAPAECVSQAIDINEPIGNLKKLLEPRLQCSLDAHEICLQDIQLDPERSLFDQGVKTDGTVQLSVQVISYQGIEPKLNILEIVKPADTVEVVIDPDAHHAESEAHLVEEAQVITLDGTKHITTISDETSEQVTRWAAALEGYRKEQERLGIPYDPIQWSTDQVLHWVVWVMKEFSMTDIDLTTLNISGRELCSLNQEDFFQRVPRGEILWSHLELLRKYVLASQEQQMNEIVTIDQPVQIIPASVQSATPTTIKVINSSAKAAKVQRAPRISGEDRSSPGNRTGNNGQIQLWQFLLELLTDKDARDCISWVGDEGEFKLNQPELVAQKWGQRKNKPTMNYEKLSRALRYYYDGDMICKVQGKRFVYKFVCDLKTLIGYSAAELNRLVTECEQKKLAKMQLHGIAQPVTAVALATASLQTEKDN
Summary of the method: as §1

ERG = target: T4, ERG (Homo sapiens, UniProt P11308 1-479); settings: protein: recombinant; tags: N-terminal GST; dsDNA, one strand shown
T4 sequence: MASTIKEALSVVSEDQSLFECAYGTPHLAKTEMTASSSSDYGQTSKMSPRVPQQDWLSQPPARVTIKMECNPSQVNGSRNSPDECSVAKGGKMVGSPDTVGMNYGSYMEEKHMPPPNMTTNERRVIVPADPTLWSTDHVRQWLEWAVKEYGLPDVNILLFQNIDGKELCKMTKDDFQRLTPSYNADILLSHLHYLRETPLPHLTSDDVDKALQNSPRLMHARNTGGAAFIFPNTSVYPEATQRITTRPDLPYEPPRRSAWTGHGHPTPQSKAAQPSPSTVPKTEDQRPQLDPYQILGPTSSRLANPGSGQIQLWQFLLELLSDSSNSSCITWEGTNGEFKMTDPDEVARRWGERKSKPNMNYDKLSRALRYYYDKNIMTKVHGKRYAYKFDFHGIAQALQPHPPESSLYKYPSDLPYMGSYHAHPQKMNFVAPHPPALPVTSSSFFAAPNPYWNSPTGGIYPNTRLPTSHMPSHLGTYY
Summary of the method: as §1

ELF1 = ELF1 (Homo sapiens, UniProt P32519 1-619); settings: protein: recombinant; tags: N-terminal GST; dsDNA, one strand shown
Chain of ELF1 (P32519 whole entry): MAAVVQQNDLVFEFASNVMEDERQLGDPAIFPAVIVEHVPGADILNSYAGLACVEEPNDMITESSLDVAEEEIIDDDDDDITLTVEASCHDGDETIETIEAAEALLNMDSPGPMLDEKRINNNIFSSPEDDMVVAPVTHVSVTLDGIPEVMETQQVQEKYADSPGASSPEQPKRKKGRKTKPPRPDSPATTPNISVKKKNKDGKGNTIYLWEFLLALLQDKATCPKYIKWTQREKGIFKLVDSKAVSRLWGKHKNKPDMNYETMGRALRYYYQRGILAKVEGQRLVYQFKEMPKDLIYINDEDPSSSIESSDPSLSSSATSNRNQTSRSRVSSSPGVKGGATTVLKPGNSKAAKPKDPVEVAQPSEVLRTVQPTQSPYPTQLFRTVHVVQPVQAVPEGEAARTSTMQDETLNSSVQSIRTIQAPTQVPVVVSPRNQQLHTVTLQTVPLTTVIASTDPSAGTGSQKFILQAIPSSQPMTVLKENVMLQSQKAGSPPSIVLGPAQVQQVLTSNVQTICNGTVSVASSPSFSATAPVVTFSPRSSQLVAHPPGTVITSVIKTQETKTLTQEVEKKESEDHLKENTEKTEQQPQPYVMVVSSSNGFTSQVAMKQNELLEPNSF
Summary of the method: as §1

EHF = target: T5, EHF (Homo sapiens, UniProt Q9NZC4 1-300); settings: protein: recombinant; tags: N-terminal GST; dsDNA, one strand shown
T5 sequence: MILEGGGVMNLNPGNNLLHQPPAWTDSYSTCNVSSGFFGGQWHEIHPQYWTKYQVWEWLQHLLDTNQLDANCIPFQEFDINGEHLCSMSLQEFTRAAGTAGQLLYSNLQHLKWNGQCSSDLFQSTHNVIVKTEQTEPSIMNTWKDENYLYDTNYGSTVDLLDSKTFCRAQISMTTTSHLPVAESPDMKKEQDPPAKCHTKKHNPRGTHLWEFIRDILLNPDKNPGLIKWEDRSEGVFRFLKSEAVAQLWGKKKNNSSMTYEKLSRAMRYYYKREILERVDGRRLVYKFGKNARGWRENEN
Summary of the method: as §1

SPI1 = SPI1 (Homo sapiens, UniProt P17947 1-270); settings: protein: recombinant; tags: N-terminal GST; dsDNA, one strand shown
Summary of the method: as §1

SPIB = SPIB (Homo sapiens, UniProt Q01892 1-262); settings: protein: recombinant; tags: N-terminal GST; dsDNA, one strand shown
Chain of SPIB (Q01892 whole entry): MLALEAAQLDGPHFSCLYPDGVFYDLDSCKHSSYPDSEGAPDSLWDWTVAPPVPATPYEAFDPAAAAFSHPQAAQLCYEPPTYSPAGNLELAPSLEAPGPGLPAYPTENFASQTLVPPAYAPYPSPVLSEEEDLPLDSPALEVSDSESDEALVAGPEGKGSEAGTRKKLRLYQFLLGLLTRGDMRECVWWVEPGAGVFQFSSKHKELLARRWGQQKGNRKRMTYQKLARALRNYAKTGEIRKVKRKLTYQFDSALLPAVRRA
Summary of the method: as §1

ELK3 = target: T6, ELK3 (Homo sapiens, UniProt P41970 1-407); settings: protein: recombinant; tags: N-terminal GST; dsDNA, one strand shown
T6 sequence: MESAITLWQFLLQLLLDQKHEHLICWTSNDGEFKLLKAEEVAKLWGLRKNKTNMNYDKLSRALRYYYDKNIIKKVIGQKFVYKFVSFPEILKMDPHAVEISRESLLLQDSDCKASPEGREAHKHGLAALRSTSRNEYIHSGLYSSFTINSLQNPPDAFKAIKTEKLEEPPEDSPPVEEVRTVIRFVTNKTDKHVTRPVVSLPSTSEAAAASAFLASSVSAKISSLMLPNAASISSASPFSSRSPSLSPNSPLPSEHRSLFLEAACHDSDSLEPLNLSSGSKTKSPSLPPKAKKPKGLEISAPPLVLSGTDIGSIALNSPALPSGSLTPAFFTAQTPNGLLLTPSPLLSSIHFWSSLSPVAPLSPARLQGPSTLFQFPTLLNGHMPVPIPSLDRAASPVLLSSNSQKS
Summary of the method: as §1

FEV = target: T7, FEV (Homo sapiens, UniProt Q99581 1-238); settings: protein: recombinant; tags: N-terminal GST; dsDNA, one strand shown
T7 sequence: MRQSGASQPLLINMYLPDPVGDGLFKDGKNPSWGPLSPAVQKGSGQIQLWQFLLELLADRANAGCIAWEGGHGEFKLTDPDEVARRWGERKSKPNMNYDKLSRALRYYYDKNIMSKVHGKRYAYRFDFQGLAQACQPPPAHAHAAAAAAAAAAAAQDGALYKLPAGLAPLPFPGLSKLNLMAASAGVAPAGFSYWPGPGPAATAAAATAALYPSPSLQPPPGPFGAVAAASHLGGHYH
Summary of the method: as §1

ETV5 = ETV5 (Homo sapiens, UniProt P41161 1-510); settings: protein: recombinant; tags: N-terminal GST; dsDNA, one strand shown
Chain of ETV5 (P41161 whole entry): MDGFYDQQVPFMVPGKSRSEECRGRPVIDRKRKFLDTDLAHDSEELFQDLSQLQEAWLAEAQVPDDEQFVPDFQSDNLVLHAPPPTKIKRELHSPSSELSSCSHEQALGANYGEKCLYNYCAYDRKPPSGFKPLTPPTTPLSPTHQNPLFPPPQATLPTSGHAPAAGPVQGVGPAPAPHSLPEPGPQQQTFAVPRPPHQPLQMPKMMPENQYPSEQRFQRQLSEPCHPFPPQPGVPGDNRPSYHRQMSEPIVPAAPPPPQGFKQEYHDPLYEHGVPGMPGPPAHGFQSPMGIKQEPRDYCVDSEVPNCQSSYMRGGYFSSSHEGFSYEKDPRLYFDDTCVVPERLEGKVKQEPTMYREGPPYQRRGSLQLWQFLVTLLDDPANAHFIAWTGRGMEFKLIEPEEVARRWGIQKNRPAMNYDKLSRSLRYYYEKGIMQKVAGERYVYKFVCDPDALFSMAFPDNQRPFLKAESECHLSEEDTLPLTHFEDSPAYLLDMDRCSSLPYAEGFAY
Summary of the method: as §1

HSF1 = HSF1 (Homo sapiens, UniProt Q00613 1-529); settings: protein: recombinant; tags: N-terminal GST; chain copies: 3; dsDNA, one strand shown
Chain of HSF1 (Q00613 whole entry): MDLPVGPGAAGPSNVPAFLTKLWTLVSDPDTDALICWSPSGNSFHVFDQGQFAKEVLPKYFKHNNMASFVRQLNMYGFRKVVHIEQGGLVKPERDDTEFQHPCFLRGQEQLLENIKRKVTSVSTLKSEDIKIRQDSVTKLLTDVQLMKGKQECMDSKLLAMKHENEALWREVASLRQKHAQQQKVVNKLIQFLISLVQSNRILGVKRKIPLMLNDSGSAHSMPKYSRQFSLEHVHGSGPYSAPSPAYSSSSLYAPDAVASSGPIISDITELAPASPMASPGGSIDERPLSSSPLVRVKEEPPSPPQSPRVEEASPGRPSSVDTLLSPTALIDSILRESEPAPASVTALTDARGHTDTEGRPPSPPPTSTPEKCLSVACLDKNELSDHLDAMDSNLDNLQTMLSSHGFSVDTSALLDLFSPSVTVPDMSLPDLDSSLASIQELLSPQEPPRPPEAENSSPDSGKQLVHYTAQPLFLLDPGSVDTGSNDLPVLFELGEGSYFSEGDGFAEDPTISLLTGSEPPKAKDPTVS
Summary of the method: as §1

SPIC = target: T8, SPIC (Homo sapiens, UniProt Q8N5J4 1-248); settings: protein: recombinant; tags: N-terminal GST; dsDNA, one strand shown
T8 sequence: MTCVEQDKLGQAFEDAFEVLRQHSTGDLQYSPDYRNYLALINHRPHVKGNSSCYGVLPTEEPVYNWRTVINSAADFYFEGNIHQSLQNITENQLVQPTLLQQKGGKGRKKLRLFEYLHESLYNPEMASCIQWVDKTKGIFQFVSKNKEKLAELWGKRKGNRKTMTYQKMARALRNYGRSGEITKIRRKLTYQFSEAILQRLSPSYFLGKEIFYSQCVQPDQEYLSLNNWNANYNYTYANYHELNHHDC
Summary of the method: as §1

ELF4 = ELF4 (Homo sapiens, UniProt Q99607 1-663); settings: protein: recombinant; tags: N-terminal GST; dsDNA, one strand shown
Chain of ELF4 (Q99607 whole entry): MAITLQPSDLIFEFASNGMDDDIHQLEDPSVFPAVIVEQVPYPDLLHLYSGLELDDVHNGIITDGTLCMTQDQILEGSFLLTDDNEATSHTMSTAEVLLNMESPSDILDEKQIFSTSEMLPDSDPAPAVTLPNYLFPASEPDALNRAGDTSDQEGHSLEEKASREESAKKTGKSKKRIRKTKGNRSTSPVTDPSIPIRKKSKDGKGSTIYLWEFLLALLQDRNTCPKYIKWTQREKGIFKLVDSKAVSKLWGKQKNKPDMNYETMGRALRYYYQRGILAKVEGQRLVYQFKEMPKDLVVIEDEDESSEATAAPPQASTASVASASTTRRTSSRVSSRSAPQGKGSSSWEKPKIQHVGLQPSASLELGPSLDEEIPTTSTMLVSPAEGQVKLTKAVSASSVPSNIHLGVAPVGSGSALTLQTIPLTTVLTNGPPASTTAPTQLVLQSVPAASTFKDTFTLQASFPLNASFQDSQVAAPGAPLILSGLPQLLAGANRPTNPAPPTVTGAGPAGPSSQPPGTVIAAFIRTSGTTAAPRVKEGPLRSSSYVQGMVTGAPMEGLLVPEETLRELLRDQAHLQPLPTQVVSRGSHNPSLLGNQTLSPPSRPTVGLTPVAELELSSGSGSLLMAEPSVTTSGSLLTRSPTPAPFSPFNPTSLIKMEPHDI
Summary of the method: as §1

ELK4 = target: T9, ELK4 (Homo sapiens, UniProt P28324-2 1-405); settings: protein: recombinant; tags: N-terminal GST; dsDNA, one strand shown
T9 sequence: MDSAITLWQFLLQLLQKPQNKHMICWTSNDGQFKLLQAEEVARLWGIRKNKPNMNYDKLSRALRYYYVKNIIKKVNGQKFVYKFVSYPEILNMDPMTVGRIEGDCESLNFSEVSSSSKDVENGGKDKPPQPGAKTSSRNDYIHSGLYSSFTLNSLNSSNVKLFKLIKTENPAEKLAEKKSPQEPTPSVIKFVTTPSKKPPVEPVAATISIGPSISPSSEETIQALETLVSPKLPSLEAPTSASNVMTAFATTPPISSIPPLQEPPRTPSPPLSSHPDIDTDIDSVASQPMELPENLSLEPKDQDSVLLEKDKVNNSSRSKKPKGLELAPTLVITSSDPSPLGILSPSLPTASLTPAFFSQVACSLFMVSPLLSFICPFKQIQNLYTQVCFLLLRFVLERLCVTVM
Summary of the method: as §1

ETV2 = target: T10, ETV2 (Homo sapiens, UniProt O00321 1-342); settings: protein: recombinant; tags: N-terminal GST; dsDNA, one strand shown
T10 sequence: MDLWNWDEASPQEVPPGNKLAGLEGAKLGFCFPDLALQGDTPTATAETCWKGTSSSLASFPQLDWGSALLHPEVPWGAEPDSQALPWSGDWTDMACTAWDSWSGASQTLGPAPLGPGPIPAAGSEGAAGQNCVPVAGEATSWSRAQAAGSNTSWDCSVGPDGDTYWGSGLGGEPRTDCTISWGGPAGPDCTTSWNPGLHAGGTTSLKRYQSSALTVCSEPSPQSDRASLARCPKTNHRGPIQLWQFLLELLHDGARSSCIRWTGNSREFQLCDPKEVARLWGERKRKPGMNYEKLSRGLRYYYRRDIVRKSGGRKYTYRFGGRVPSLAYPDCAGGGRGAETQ
Summary of the method: as §1

ELF3 = target: T11, ELF3 (Homo sapiens, UniProt P78545 1-371); settings: protein: recombinant; tags: N-terminal GST; dsDNA, one strand shown
T11 sequence: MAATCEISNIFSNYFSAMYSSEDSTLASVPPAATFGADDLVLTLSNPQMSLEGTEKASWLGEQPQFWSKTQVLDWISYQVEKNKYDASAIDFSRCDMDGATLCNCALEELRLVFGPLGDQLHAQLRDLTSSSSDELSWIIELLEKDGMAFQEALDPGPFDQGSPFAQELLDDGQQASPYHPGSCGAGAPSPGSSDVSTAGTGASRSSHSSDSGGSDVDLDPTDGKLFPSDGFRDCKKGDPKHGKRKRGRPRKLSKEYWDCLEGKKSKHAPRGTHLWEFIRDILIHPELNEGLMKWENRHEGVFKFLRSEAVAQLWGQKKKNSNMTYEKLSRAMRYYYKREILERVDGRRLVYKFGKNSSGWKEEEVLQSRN
Summary of the method: as §1

CRX = CRX (Homo sapiens, UniProt O43186 1-299); settings: protein: recombinant; tags: N-terminal GST; dsDNA, one strand shown
Chain of CRX (O43186 whole entry): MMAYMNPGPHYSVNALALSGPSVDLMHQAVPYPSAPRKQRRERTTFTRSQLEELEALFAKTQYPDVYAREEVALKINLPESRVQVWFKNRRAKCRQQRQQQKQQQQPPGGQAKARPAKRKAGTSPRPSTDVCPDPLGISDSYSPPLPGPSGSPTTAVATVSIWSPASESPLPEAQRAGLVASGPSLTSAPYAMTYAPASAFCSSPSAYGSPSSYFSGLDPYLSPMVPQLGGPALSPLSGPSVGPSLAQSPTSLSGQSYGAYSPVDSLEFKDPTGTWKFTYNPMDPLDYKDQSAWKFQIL
Summary of the method: as §1

ETV1 = ETV1 (Homo sapiens, UniProt P50549 1-477); settings: protein: recombinant; tags: N-terminal GST; dsDNA, one strand shown
Chain of ETV1 (P50549 whole entry): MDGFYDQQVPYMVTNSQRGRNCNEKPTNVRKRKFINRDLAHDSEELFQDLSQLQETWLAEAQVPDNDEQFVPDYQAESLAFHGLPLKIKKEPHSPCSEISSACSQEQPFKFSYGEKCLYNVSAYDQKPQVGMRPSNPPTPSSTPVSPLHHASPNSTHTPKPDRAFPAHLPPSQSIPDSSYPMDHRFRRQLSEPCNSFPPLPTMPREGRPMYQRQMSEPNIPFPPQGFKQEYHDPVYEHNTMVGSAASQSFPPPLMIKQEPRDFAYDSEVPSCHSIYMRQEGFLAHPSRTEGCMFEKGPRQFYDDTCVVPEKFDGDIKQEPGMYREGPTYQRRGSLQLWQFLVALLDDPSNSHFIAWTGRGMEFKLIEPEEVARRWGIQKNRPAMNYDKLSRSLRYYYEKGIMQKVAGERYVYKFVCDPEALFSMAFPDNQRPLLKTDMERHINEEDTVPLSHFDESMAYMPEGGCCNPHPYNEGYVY
Summary of the method: as §1

ATGCCT
binding signal (FLI1): 1.38 fold enrichment (6-mer frequency, TF over GST control) | binding signal (ELK1): 1.4 fold enrichment (6-mer frequency, TF over GST control) | binding signal (GABPA): 1.52 fold enrichment (6-mer frequency, TF over GST control) | binding signal (ERG): 1.48 fold enrichment (6-mer frequency, TF over GST control) | binding signal (ELF1): 1.35 fold enrichment (6-mer frequency, TF over GST control) | binding signal (EHF): 1.42 fold enrichment (6-mer frequency, TF over GST control) | binding signal (SPI1): 1.32 fold enrichment (6-mer frequency, TF over GST control) | binding signal (SPIB): 1.45 fold enrichment (6-mer frequency, TF over GST control) | binding signal (ELK3): 1.22 fold enrichment (6-mer frequency, TF over GST control) | binding signal (FEV): 1.35 fold enrichment (6-mer frequency, TF over GST control) | binding signal (ETV5): 1.41 fold enrichment (6-mer frequency, TF over GST control) | binding signal (HSF1): 1.13 fold enrichment (6-mer frequency, TF over GST control) | binding signal (SPIC): 1.55 fold enrichment (6-mer frequency, TF over GST control) | binding signal (ELF4): 1.29 fold enrichment (6-mer frequency, TF over GST control) | binding signal (ELK4): 1.49 fold enrichment (6-mer frequency, TF over GST control) | binding signal (ETV2): 1.2 fold enrichment (6-mer frequency, TF over GST control) | binding signal (ELF3): 1.4 fold enrichment (6-mer frequency, TF over GST control) | binding signal (CRX): 1.28 fold enrichment (6-mer frequency, TF over GST control) | binding signal (ETV1): 1.33 fold enrichment (6-mer frequency, TF over GST control)
